Data: PubChem BioAssay (NCATS)
Records with an inconclusive call do not appear. This is one part of the list. The source made the active and inactive calls. Unless noted, calls follow the shape of the dose curve; as a rule, active = well fitted curve in the direction sought with a large enough effect; inconclusive = small, poorly fitted or top-dose-only effect, or another doubt; inactive = no such curve, though single readings can be large; an effect the other way counts as inactive or inconclusive.

Key:
[1] = target: Rap guanine nucleotide exchange factor 3 (Homo sapiens) (UniProt O95398); assay: Confirmatory qHTS for antagonist of cAMP-regulated guanine nucleotide exchange factor 3 (EPAC1) (AID 1645880); conditions: EPAC1 Rap1B-BODIPY-GDP exchange, fluorescence; activity, negative = inhibition: at 115 µM (top of the series); also: nearly all actives have a fitted effect of over 55% in size; also: potency is read from the fitted curve at half-maximal effect;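 as to activity, negative = inhibition: plate controls were DMSO only for no effect and full effect of the ATA control for full effect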
Chain of Rap guanine nucleotide exchange factor 3 (Homo sapiens) (O95398 whole entry, looked up): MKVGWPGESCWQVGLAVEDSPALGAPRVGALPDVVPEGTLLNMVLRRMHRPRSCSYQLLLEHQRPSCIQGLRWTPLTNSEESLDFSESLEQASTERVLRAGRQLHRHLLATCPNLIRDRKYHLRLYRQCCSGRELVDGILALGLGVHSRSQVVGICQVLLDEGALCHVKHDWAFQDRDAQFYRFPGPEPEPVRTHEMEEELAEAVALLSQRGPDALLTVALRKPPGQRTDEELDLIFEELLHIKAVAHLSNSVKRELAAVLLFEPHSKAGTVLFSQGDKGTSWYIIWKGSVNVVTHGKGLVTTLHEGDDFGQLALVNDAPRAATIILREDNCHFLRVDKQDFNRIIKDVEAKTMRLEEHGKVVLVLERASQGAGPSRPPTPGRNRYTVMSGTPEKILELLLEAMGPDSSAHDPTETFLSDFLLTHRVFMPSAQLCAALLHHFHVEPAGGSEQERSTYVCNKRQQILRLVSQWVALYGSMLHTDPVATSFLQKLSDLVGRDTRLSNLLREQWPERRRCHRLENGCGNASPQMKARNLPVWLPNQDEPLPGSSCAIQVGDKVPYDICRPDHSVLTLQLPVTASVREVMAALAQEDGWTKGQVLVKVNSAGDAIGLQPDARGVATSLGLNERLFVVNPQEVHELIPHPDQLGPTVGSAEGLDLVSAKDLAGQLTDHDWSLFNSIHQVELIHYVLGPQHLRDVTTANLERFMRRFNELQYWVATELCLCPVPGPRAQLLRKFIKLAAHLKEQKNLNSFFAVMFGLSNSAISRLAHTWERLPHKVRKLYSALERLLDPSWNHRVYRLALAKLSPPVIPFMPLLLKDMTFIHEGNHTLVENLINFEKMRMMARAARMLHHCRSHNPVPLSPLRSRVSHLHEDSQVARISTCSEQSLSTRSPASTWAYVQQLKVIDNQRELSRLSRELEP
Summary of the method: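 Nucleotide exchange uses 100 nM EPAC1, 250 nM RAP1B-BODIPY-GDP and 50 uM GDP, with compounds in a concentration-titration series. After 5 min at room temperature, fluorescence (480 nm ex/540 nm em) is read every 5 min for 30 min. Data are normalized to control ATA and DMSO.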

[2] = target: Rap guanine nucleotide exchange factor 3 (Homo sapiens) (UniProt O95398); assay: Confirmatory qHTS for agonist of cAMP-regulated guanine nucleotide exchange factor 3 (EPAC1) (AID 1645881);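 also: EPAC1 catalysed release of BODIPY-GDP from Rap1B seen as fluorescence loss; 100% = effect of cAMP agonist control; nearly all actives have a fitted effect of over 75% in size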
[3] = target: Rap guanine nucleotide exchange factor 4 (Homo sapiens) (UniProt Q8WZA2); assay: Confirmatory qHTS for agonist of cAMP-regulated guanine nucleotide exchange factor 4 (EPAC2) (AID 1645884);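 also: nucleotide exchange releases bodipy-GDP from Rap1 and this lowers its fluorescence; % is scaled to controls: 0 for no effect and ±100 for the full control effect; nearly all actives have a fitted effect of over 65% in size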
Chain of Rap guanine nucleotide exchange factor 4 (Homo sapiens) (Q8WZA2 whole entry, looked up): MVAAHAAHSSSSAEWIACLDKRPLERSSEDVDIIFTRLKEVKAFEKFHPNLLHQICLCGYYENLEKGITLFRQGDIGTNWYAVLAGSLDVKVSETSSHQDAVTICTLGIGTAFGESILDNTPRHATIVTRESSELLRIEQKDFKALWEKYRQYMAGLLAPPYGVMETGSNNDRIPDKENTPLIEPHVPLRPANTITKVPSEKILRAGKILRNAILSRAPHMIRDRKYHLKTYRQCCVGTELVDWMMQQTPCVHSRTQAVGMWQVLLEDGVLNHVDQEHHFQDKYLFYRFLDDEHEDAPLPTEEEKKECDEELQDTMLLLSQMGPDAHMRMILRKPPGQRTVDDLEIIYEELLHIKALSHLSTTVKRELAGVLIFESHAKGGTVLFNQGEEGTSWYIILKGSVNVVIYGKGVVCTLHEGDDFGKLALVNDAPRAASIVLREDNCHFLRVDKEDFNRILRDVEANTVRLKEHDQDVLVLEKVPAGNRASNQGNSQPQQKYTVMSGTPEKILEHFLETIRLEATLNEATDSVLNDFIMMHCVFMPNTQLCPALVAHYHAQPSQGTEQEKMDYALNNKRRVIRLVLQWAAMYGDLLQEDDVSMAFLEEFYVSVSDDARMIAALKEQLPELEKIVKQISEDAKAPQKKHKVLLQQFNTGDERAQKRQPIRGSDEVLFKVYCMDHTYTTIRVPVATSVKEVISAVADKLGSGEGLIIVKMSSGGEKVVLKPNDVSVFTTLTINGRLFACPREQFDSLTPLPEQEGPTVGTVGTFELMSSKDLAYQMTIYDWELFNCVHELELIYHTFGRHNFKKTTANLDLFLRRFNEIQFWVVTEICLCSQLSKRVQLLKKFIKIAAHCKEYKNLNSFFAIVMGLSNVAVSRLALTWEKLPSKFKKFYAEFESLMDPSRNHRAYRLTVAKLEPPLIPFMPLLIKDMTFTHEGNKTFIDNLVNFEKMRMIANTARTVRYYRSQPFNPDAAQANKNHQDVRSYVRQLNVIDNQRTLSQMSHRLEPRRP

[4] = target: Rap guanine nucleotide exchange factor 4 (Homo sapiens) (UniProt Q8WZA2); assay: Confirmatory qHTS for antagonist of cAMP-regulated guanine nucleotide exchange factor 4 (EPAC2) (AID 1645885); also: % is scaled to controls: 0 for no effect and ±100 for the full control effect; nearly all actives have a fitted effect of over 25% in size
[5] = target: Rap guanine nucleotide exchange factor 3 (Homo sapiens) (UniProt O95398); assay: Counterscreen qHTS for antagonist of cAMP-regulated guanine nucleotide exchange factor 3 (EPAC1) (AID 1645888);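 also: fluorescence loss as bound BODIPY-GDP is released from Rap1B; % of control where 0% means no effect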
Summary of the method: (§1)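 Rap1B-BODIPY-GDP 250 nM + GDP 50 uM; cpds 7-pt, final 9.74 nM–152 uM (activator mode) or from 7.32 nM upwards (inhibitor mode); RT; FI 480/540 nm at 5 and 30 min, then ± cAMP, reread.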

[6] = target: Rap guanine nucleotide exchange factor 3 (Homo sapiens) (UniProt O95398); assay: Counterscreen qHTS for agonist of cAMP-regulated guanine nucleotide exchange factor 3 (EPAC1) (AID 1645889); also: % of control where 0% means no effect; nearly all actives have a fitted effect of over 40% in size
Summary of the method: as §1

[7] = Counterscreen for APE1 Inhibitors: Fluorescent Dye Displacement Assay (AID 2564);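 also: loss of thiazole orange fluorescence as the dye is displaced from duplex DNA; 0% = ThO with dsDNA and no compound and -100% = ThO without dsDNA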
Summary of the method: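 Compounds are scored by their ability to displace Thiazole Orange (250 nM) from a 50 nM TAMRA-tagged duplex bearing a tetrahydrofuran abasic site. Buffer is 50 mM Tris-HCl pH7.5, 50mM NaCl, 2 mM MgCl2, 0.01% Tween-20.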

[8] = target: Endonuclease 4 (Escherichia coli (strain K12)) (UniProt P0A6C1); assay: Counterscreen for APE1 Inhibitors: qHTS Assay for Inhibitors of Endonuclease IV (AID 2565);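 also: plate controls were uninhibited enzyme wells for no effect and no enzyme buffer wells for full effect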
Summary of the method: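 Enzymatic AP-site incision assay using a double-stranded THF substrate labelled with TAMRA and BHQ-2; released fluorescence signals activity. Enzyme 2 nM, substrate 50 nM, 15 min compound preincubation.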

[9] = target: DNA repair nuclease/redox regulator APEX1 (Homo sapiens) (UniProt P27695); assay: Confirmation qHTS Assay for Inhibitors of the Human Apurinic/apyrimidinic Endonuclease 1 (APE1) (AID 2572); conditions: purified APE1, fluorogenic abasic-site DNA cleavage; also: potency is read from the fitted curve at half-maximal effect; nearly all actives have a fitted effect of over 30% in size
Chain of DNA repair nuclease/redox regulator APEX1 (Homo sapiens) (P27695 whole entry, looked up): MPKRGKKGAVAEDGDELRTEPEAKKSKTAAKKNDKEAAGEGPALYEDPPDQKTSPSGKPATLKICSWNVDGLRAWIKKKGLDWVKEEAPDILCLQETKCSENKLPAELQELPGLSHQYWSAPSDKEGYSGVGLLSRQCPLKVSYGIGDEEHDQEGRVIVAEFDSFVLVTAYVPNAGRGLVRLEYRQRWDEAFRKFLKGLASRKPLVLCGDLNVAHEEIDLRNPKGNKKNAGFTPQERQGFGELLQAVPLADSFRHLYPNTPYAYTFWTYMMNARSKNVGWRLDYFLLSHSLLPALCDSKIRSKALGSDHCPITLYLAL
Summary of the method: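 15 min RT compound–APE1 preincubation → add 50 nM final THF-abasic TAMRA/BHQ-2 dsDNA → immediate kinetic read, 3 × 60 s, Ex 525/Em 598 → Δ fluorescence (read 3 − read 1).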

[10] = target: DNA repair nuclease/redox regulator APEX1 (Homo sapiens) (UniProt P27695); assay: qHTS FP-Based Assay for Inhibitors of the Human Apurinic/apyrimidinic Endonuclease 1 (APE1) (AID 2573); also: % is scaled to controls: 0 for no effect and ±100 for the full control effect
From the text: The apurinic/apyrimidinic endonuclease APE1 is the primary mammalian enzyme responsible for the removal of abasic (or AP) sites in DNA and functions centrally in the base excision DNA repair (BER) pathway. […] Thus, targeting APE1 could improve the efficacy of current treatment paradigms by promoting selective sensitization or protection of diseased and normal cells, respectively.
In order to gain insight into the mode of action of confirmed APE1 inhibitors, we implemented a miniaturized fluorescence polarization assay designed to report on compounds which competitively displace ds-DNA substrate. The fluorescence polarization assay has been implemented in 384- and 1536-well format for binding of TAMRA-labeled double-stranded DNA probe not containing a quencher. The binding of protein to DNA is inhibited by ATA, a general inhibitor of APE1 activity.
See also related primary fluorogenic assay (AID 2517). […]
Three uL of enzyme were dispensed to 1536-well Greiner black solid bottom plates. […] The plates were immediately transferred into ViewLux High-throughput CCD imager (Perkin-Elmer) in order to measure the reaction progress in kinetic mode (three reads every 60 seconds) using 525 nm excitation and 598 nm emission fluorescence protocol. The fluorescence intensity difference between the third and the first time points was used to compute reaction progress.

[11] = AP1 Signaling Pathway (AID 357; active = well fitted curve in either direction with a large enough effect, not every such curve was filed as active; also: % is scaled to controls: 0 for no effect and ±100 for the full control effect); conditions: ME-180 AP-1-bla reporter, EGF-induced, beta-lactamase ratio, 5 h; at 7.69 µM (top of the series) unless noted
Summary of the method: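 AP-1-bla ME-180 cells with beta-lactamase reporter under AP-1 response element, stimulated with EC50 EGF; compounds titrated, 5 hours at 37 degrees Celsius. CCF4 read at 460/530 nm ratio; positive and negative modulators judged by AC50.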

[12] = NFAT Signaling Pathway (AID 444; active = well fitted curve in either direction with a large enough effect, not every such curve was filed as active;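 also: carbachol stimulus at about its EC50 of 1 µM final; % is scaled to controls: 0 for no effect and ±100 for the full control effect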); conditions: Jurkat NFAT-bla M1, carbachol, beta-lactamase ratio, 5 h; at 7.69 µM (top of the series) unless noted
Summary of the method: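 Read-out: CCF4 FRET ratio (460 nm/530 nm) after 1 h RT dye loading, used for %activity and AC50 from titration series. Cells: Jurkat NFAT-β-lactamase/M1 line, treated with compound plus 1 uM carbachol for 5 h, 37 °C.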

[13] = Stat Signaling Pathway (AID 446; active = well fitted curve in either direction with a large enough effect, not every such curve was filed as active;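 also: ME-180 cervical cancer cells given 40 pM IL-6 alongside compound; SIE-controlled beta-lactamase reporter measured as 460/530 nm FRET emission ratio; % is scaled to controls: 0 for no effect and ±100 for the full control effect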)
Summary of the method: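 Reporter line: ME-180 cervical carcinoma, SIE-beta-lactamase. Treatment: compound with 40 pM IL-6, 5 hrs, 37 C, in low-serum OPTI-MEM with 10 mM HEPES pH 7.3. Detection: 460/530 nm fluorescence.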

[14] = target: Glucocorticoid receptor (Homo sapiens) (UniProt P04150); assay: GR-GFP Redistribution (AID 450;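 active = compounds whose dose series gives a full or clear partial fitted curve of increased nuclear translocation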; also: potency is read from the fitted curve at half-maximal effect); conditions: U2OS GR-GFP nuclear translocation, laser cytometry, 2 h
Chain of Glucocorticoid receptor (Homo sapiens) (P04150 whole entry, looked up): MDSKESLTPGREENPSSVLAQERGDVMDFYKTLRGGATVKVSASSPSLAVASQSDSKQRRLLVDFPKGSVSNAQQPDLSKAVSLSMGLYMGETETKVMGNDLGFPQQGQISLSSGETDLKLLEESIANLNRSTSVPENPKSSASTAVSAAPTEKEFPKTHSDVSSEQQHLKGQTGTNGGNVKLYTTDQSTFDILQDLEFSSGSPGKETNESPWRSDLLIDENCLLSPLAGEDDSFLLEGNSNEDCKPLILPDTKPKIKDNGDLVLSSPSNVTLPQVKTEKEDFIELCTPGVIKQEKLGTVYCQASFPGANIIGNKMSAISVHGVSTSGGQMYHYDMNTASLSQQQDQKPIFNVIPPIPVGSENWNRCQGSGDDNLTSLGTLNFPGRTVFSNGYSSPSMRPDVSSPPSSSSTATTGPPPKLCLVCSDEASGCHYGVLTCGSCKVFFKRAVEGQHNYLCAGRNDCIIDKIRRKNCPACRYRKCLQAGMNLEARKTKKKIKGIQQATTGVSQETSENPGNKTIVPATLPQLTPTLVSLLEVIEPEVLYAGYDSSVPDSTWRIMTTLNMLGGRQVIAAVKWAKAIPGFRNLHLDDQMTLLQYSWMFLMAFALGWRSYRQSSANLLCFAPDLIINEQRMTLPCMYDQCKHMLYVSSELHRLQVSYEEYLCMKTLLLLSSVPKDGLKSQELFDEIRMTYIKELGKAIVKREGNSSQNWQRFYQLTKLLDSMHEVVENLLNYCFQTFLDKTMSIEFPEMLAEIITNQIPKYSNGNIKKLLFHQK

[15] = qHTS for Inhibitors of the vitamin D receptor (VDR): Hit Validation using a Texas Red Assay (AID 602201); also: % is scaled to controls: 0 for no effect and ±100 for the full control effect
Summary of the method: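 After a 2-hour room-temperature incubation, polarization of Texas-Red emission was read (Ex 595 nm/Em 615 nm). Final mix contained 7 nM Texas Red, 1.5 uM VDR-LBD and LG19078.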

COc1nc(C)cc(C)c1S(=O)(=O)c1ccc(Cl)cc1
inactive: Potency [1] | Potency [2] | activation [3] 6.22% [at 17.1 µM, percent relative to cAMP agonist control] | Potency [4] | activity change, negative = inhibition [5] -12.6% [at 30.8 µM] | activation [6] 27.8% [at 30.8 µM]

Cc1cccc(C)c1OC(=O)c1ccccc1
inactive: Potency [1] | Potency [2] | activation [3] 9.32% [at 17.1 µM, percent relative to cAMP agonist control] | Potency [4] | activity change, negative = inhibition [5] 6.4% [at 30.8 µM] | activation [6] 6.89% [at 30.8 µM]

COc1cc(CNc2ccc(O)cc2)cc(Br)c1OCc1ccccc1
inactive: Potency [1] | Potency [2] | Potency [3] | Potency [4] | Potency [5] | Potency [6]

COc1c(O)cc2oc(-c3ccc(O)c(O)c3)cc(=O)c2c1O
inactive: outcome [7] | outcome [8] | outcome [10] | Potency [2] | Potency [3] | Potency [4] | Potency [5] | Potency [6]
active: Potency [9] 6.31 µM | Potency [1] 10.7 µM

COC(=O)c1cc(Br)c(=O)n(Cc2ccc3c(c2)OCO3)c1
inactive: activity change, negative = inhibition [11] -2.94% [at 17.2 µM] | activity change, negative = inhibition [12] 2.18% [at 17.2 µM] | outcome [13] | Potency [14] > 20.6 µM | Potency [1] | Potency [2] | activation [3] -3.61% [at 17.1 µM, percent relative to cAMP agonist control] | Potency [4] | activity change, negative = inhibition [5] 5.45% [at 30.8 µM] | activation [6] 2.16% [at 30.8 µM]

O=S(=O)(NCC1(N2CCOCC2)CCCCC1)c1ccc(Cl)cc1C(F)(F)F
inactive: Potency [1] | Potency [2] | Potency [3] | Potency [4] | Potency [5] | Potency [6]

O=C1NC(=S)S/C1=C\c1coc2ccc(O)cc2c1=O
inactive: Potency [2] | activation [3] 11% [at 17.1 µM, percent relative to cAMP agonist control] | Potency [4] | activity change, negative = inhibition [5] -13.4% [at 30.8 µM] | activation [6] -0.252% [at 30.8 µM]
active: Potency [1] 39.8 µM

Cc1[nH]n(-c2ncc(-c3ccccc3)s2)c(=O)c1C(c1ccc(Cl)cc1)C(C#N)C#N (configuration not stated)
inactive: Potency [15] | Potency [2] | activation [3] -0.2% [at 17.1 µM, percent relative to cAMP agonist control] | Potency [4] | activity change, negative = inhibition [5] -10.4% [at 30.8 µM] | activation [6] 13% [at 30.8 µM]
active: Potency [1] 22.4 µM
